From PubChem BioAssay (NCI)
Where “and” joins values, the source holds several entries; their conditions need not be identical. Identical values can stand only once. This is part of a sample that, as a whole, favours compounds with a hit. Of some 83,000 tested, about 20% had one in any assay.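 Results are percent growth after 48 hours of single-concentration exposure. 100 means growth as in untreated cells, lower positive values show inhibition; negative values down to -100 show cell death.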 Calls of active or inactive are those of the source. The calls were made as follows: active = growth percent below 10; inactive = the rest.

These compounds were tested on MDA-MB-468 breast (assay: NCI-60 one-dose screen, 48 h (100 = growth as untreated, 0 = no growth, -100 = all killed)). Settings: 10 µM unless noted.
`Fc1ccc2nc(-c3cnn4cccnc34)sc2c1` was tested, and the growth was -2.57% (active).
For `COc1cc2nc(N3CCCC3)nc(Nc3ccccc3)c2cc1OC`, the growth was -38.2% (active).
With `O=[N+]([O-])c1ccc(C(c2ccccc2)c2ccccc2)cc1` the growth was 101% (inactive).
For `Nc1c(C(=O)Nc2ccccc2Cl)sc2nc3c(cc12)CN(Cc1ccccc1)CC3`, the growth was 102% (inactive).
`ClC(Cl)c1nc(-c2cccnc2)n2nc(-c3ccccc3)cc2n1` was tested, and the growth was -29.7% (active).
For `Cc1ccc(C(=O)N2C/C(=C/c3ccc(F)cc3)C(=O)/C(=C/c3ccc(F)cc3)C2)cc1`, the growth was 79.5% (inactive).
`CCCCCC(=O)Oc1ccc(/C(=C(/C)Cc2ccc(OC)cc2)c2ccc(OCCCN(C)C)cc2)cc1` was tested, and the growth was 56.4% (inactive).
For `CNC(=O)c1cc(Oc2ccc3nc(Nc4cc(Cl)cc(Cl)c4)ccc3c2)ccn1`, the growth was 54.1% (inactive).
In the case of `CCN(CC)CCCNc1ccnc2cc3ccccc3cc12`, the growth is reported as 75.9% (inactive).
For `COc1ccc(/C=C2/CN(C(=O)c3ccc(C)cc3)C/C(=C\c3ccc(OC)cc3)C2=O)cc1`, the growth was 74.1% (inactive).
In the case of `Nc1ncnc2[nH]c(=O)[nH]c12`, the growth is reported as 97.8% (inactive).
With `Cc1nn(-c2ccccc2)c(Oc2ccc(Cl)cc2)c1/C=N\N=c1/sc2ccccc2n1C` the growth was 81.8% (inactive).
For `CO[C@H]1/C=C/O[C@@]2(C)Oc3c(C)c(O)c4c(O)c(c5c(nc6cc(C)ccn65)c4c3C2=O)NC(=O)/C(C)=C\C=C\[C@H](C)[C@H](O)[C@@H](C)C(O)[C@@H](C)[C@H](OC(C)=O)[C@@H]1C` (stereo not given in full), the growth was 105% (inactive).
In the case of `CCCCCCCCN(CCCCCCCC)CCCCCCCCCN1CCCc2cc(OC)ccc21`, the growth is reported as 61.8% (inactive).
In the case of `CCN(CC)c1ccc(/C=N/NC(=O)c2ccc(NS(C)(=O)=O)cc2)c(O)c1`, the growth is reported as -10.8% (active).
`O=C1CCC(=O)CC1` was tested, and the growth was 115% (inactive).
In the case of `CC(=O)N(N=O)c1ccc([N+](=O)[O-])cc1Cl`, the growth is reported as 29.7% (inactive).
In the case of `CCOC(=O)C1=C(C)N=C2Sc3cc(OC(F)(F)F)ccc3N2[C@H]1c1ccccn1`, the growth is reported as 29.1% (inactive).
For `CC1(C)C(N)=Nc2cc(OCCCN3Cc4ccc(OCCc5cn(CC(=O)N6CCC(CCN7CCCC7)CC6)nn5)cc4C3)c(OCC3CC3)cc21`, the growth was 108% (inactive).
In the case of `COc1ccc(Cn2cc3c(c2-c2cc(OC)c(OC)c(OC)c2)CCc2cnoc2-3)cc1N`, the growth is reported as -10.1% (active).
`O=C(O)c1c([N+](=O)[O-])cnc2ccccc12` was tested, and the growth was 112% (inactive).
`Cc1ccc(Nc2nc(N)nc(CSCC(=O)NN)n2)cc1` was tested, and the growth was 95.7% (inactive).
For `COc1ccc(/C=C(\C#N)c2cc3ccccc3[nH]2)cc1`, the growth was 17.7% (inactive).
For `CCCCCOC(=O)c1ccccc1O`, the growth was 107% (inactive).
For `COc1ccc(C(=O)Cn2c(C(=O)c3ccc(Cl)cc3)nc3ccccc32)cc1`, the growth was 63.9% (inactive).
With `Cc1ccc2nc(-c3ccc(-n4on4-c4ccc(/C=C/c5ccc(-n6on6-c6ccc(-c7nc8ccc(C)cc8s7)cc6)cc5S(=O)(=O)O)c(S(=O)(=O)O)c4)cc3)sc2c1` the growth was 114% (inactive).
For `C/C(=N\O)c1ccc(NC(=O)CSc2nnc(-c3cc(-c4ccc(S(C)(=O)=O)cc4)nc4ccccc34)n2-c2ccccc2)cc1`, the growth was 92.6% (inactive).
For `CCC(=O)Nc1ccc(-c2nc(-c3cccc(O)c3)c(-c3ccnc(Br)c3)[nH]2)cc1`, the growth was 30.5% (inactive).
`COc1cc2nc(N3CCCC3)nc(NCc3ccccc3)c2cc1OC` was tested, and the growth was 45.2% (inactive).
With `C/C(=C\c1ccc([N+](=O)[O-])cc1)C(=O)O` the growth was 116% (inactive).
With `Oc1ccc(CSc2nnc(-c3ccc(Oc4ccccc4)cc3)o2)c2cccnc12` the growth was 30.7% (inactive).
For `CC[C@]12C=CCN3CC[C@@]4(c5cc(NC(=O)CCC(=O)O[C@H]6CC[C@H]7[C@@H]8CCC9=CC(=O)CC[C@@H]9[C@H]8CC[C@]67C)c(OC)cc5N(C)[C@H]4[C@@](O)(C(=O)OC)[C@@H]1OC(C)=O)[C@@H]32`, the growth was 51.9% (inactive).
`CCCCC/C=C/C(=O)CCc1ccc(O)c(OC)c1` was tested, and the growth was 65.8% (inactive).
With `COc1ccc(-c2ccc(-c3ccc(C(=N)N)cn3)s2)cc1` the growth was 72.6% (inactive).
With `ClC1c2ccccc2CCc2ccccc21` the growth was 111% (inactive).
For `CCN1CCN(Cc2cn(-c3ccc(S(N)(=O)=O)cc3)nn2)CC1`, the growth was 99.7% (inactive).
With `N#Cc1cccc(NC(=O)c2cc(-c3ccc(F)cc3F)ccc2O)c1` the growth was -4.46% (active) and -3.84% (active).
In the case of `CC(C)Cc1ccc(C(C)C(=O)NCc2ccc(Cn3c(=O)sn(CCCI)c3=O)cc2)cc1` (stereo not given), the growth is reported as 64.3% (inactive) and -91.8% (active).
With `O=C1Nc2ccccc2C2c3cccn3-c3ccccc3N12` (stereo not given) the growth was 47.8% (inactive).
`O=[N+]([O-])c1ccc(-c2cc3c(Nc4ccc(OCc5cccc(Cl)c5)c(Cl)c4)ncnc3s2)cc1` was tested, and the growth was 56.2% (inactive).
